Assay results reported in the supplement of paper PMC10849652.
About 8,800 targets were measured; listed, in parts, are those with a hit and a random draw of the rest. About 0.5% of all pairs of compound and target were hits.

Columns and labels:
Assay in all cases: log2 fold change, soluble protein after heating vs DMSO (PISA); higher = thermal stabilisation; K562 lysate, 10 uM; active = over 0.2 and 3.5 SD of the protein, either way, in both replicates (recomputed)
[1] = compound: Cc1cn(-c2cc(NC(=O)c3ccc(C)c(Nc4nccc(-c5cccnc5)n4)c3)cc(C(F)(F)F)c2)cn1 [nilotinib]
Outline: (§1)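 Quantification was by TMTpro 16plex LC-MS/MS with equalised channel sums, applied to the supernatant after 21,000xg for 90 min. Samples were crude K562 extract at 1 mg/mL protein in PBS pH 7.4 with 1 mM MgCl2, treated with 10 μM compound for 30 min, heated for 3 min across 48°C-58°C, pooled and brought to 0.5% NP-40 at 4°C. Values are log-two fold changes in thermal stability relative to solvent controls, from duplicates.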

[2] = compound: Cc1nc(Nc2n[nH]c3c2CN(C(=O)N[C@H](CN(C)C)c2ccccc2)C3(C)C)c2sccc2n1
Outline: as §1

[3] = compound: Cc1nc(Nc2ncc(C(=O)Nc3c(C)cccc3Cl)s2)cc(N2CCN(CCO)CC2)n1 [dasatinib]
Outline: as §1

[4] = compound: Cc1ncc(-c2ccnc(Nc3ccc(S(C)(=O)=O)cc3)n2)n1C(C)C
Outline: as §1

[5] = compound: Cn1cc(-c2ccc3c(c2)CCN3C(=O)Cc2cccc(C(F)(F)F)c2)c2c(N)ncnc21
Outline: as §1

[6] = compound: Cn1cc(CNCC2CCN(c3ncc(C(=O)NO)cn3)CC2)c2ccccc21 [quisinostat]
Outline: as §1

[7] = compound: Cn1cncc1[C@@](N)(c1ccc(Cl)cc1)c1ccc2c(c1)c(-c1cccc(Cl)c1)cc(=O)n2C [tipifarnib]
Outline: as §1

[8] = compound: NC(=O)Nc1cc(-c2cccc(F)c2)sc1C(=O)N[C@H]1CCCNC1
Outline: as §1

[9] = compound: NC(=O)c1cnc(N[C@@H]2CCCC[C@@H]2N)nc1Nc1cccc(-n2nccn2)c1
Outline: as §1

[10] = compound: NC1(c2ccc(-c3nc4ccn5c(=O)[nH]nc5c4cc3-c3ccccc3)cc2)CCC1
Outline: as §1

[11] = compound: NCC(=O)Nc1ccc(-n2nc(C(F)(F)F)cc2-c2ccc3c(ccc4ccccc43)c2)cc1
Outline: as §1

[12] = compound: O=C(CCCCCCC(=O)Nc1ccccc1)NO [vorinostat]
Outline: as §1

[13] = compound: O=C(O)c1ccc2c(c1)nc(Nc1cccc(Cl)c1)c1ccncc12 [silmitasertib]
Outline: as §1

[14] = compound: O=C1NC(=O)C(c2cnc3ccccn23)=C1c1cn2c3c(cc(F)cc13)CN(C(=O)N1CCCCC1)CC2
Outline: as §1

[15] = compound: c1cn2cc(-c3ccc4cn[nH]c4c3)nc(Nc3ccc(N4CCOCC4)cc3)c2n1 [entospletinib]
Outline: as §1

Measured: log2 fold change

SMIM12 (UniProt Q96EX1)
inactive: [1] 0.014 | [2] 0.025 | [3] 0.09 | [4] 0.027 | [5] 0.061 | [6] -0.093 | [7] -0.023 | [8] 0.002 | [9] -0.016 | [10] -0.041 | [11] -0.044 | [12] 0.174 | [13] -0.003 | [14] -0.025 | [15] -0.058

TAPT1 (UniProt Q6NXT6)
inactive: [1] 0.009 | [2] 0.012 | [3] 0.013 | [4] 0.03 | [5] -0.118 | [6] -0.053 | [7] 0.017 | [8] -0.032 | [9] 0.011 | [10] -0.001 | [11] 0.023 | [12] 0.09 | [13] 0.007 | [14] 0.023 | [15] 0.001

SLC25A36 (UniProt Q96CQ1)
inactive: [1] 0.081 | [2] -0.007 | [3] 0.012 | [4] 0.04 | [5] 0.085 | [6] 0.045 | [7] -0.119 | [8] -0.08 | [9] 0.003 | [10] -0.031 | [11] -0.172 | [12] -0.071 | [13] 0.001 | [14] 0.033 | [15] 0.013

SPIRE1 (UniProt Q08AE8)
Chain of UniProt Q08AE8 (Q08AE8 whole entry, looked up): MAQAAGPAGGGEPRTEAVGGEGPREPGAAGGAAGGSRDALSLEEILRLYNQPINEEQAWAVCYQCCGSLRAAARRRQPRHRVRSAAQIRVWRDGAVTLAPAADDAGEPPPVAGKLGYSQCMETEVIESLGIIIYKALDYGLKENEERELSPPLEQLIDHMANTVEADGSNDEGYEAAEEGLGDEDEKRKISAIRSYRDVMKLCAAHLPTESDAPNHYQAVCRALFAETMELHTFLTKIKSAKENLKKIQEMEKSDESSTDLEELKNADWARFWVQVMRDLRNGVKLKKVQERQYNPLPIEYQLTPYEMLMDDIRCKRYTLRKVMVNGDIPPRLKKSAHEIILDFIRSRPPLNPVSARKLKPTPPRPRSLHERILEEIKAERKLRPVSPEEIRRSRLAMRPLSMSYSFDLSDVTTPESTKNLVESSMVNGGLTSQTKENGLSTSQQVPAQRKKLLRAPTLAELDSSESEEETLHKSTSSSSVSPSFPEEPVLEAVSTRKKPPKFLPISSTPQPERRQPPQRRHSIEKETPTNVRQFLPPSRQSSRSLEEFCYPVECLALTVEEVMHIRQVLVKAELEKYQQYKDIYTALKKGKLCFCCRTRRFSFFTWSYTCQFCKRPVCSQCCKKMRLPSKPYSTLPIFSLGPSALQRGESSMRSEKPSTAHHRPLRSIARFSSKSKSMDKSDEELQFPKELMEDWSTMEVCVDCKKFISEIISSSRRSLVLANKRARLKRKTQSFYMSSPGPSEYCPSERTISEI
inactive: [1] 0.064 | [2] 0.011 | [3] 0.037 | [4] -0.03 | [5] 0.025 | [6] -0.186 | [7] 0.055 | [8] -0.032 | [9] 0.042 | [10] -0.01 | [11] 0.092 | [12] 0.15 | [13] -0.02 | [14] -0.129 | [15] 0.076

SNRNP40 (UniProt Q96DI7)
inactive: [1] 0.018 | [2] 0.03 | [3] -0.007 | [4] 0.019 | [5] -0.004 | [6] -0.027 | [7] 0.012 | [8] 0.013 | [9] -0.012 | [10] 0.002 | [11] 0.01 | [12] 0.233 | [13] -0.012 | [14] 0.022 | [15] 0.03

SLC11A2 isoform 3 (UniProt P49281)
inactive: [1] -0.099 | [2] -0.108 | [3] 0.07 | [4] 0.03 | [5] -0.048 | [6] -0.112 | [7] -0.089 | [8] 0.055 | [9] -0.042 | [10] 0.111 | [11] -0.011 | [12] 0 | [13] -0.047 | [14] 0.013 | [15] -0.054

SYNE2 isoform 2 (UniProt Q8WXH0)
inactive: [1] 0.086 | [2] -0.034 | [3] 0.032 | [4] -0.002 | [5] -0.024 | [6] -0.176 | [7] 0.005 | [8] -0.043 | [9] -0.021 | [10] -0.091 | [11] 0.071 | [12] 0.088 | [13] -0.015 | [14] 0.051 | [15] -0.003

SNW1 (UniProt Q13573)
Chain of UniProt Q13573 (Q13573 whole entry, looked up): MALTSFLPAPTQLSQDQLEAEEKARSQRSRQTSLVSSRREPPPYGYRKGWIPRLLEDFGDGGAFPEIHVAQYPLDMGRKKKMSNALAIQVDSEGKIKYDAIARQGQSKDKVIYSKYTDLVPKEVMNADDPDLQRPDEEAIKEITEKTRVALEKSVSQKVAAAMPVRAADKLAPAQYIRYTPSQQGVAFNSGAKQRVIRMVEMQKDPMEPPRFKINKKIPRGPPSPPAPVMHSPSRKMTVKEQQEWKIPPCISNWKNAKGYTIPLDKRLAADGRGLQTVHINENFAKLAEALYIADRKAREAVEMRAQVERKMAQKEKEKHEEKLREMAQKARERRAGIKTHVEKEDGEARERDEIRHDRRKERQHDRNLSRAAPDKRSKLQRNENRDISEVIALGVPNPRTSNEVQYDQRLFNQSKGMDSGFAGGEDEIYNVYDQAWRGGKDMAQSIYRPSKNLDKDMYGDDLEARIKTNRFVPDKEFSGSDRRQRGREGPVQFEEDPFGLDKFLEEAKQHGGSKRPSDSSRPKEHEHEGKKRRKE
inactive: [1] 0.002 | [2] -0.009 | [3] 0.024 | [4] -0.036 | [5] -0.015 | [6] 0.012 | [7] 0.009 | [8] -0.016 | [9] -0.01 | [10] -0.01 | [11] 0.011 | [13] -0.003 | [14] -0.012 | [15] 0.009
active: [12] 0.224

SNRPD2 (UniProt K7EJB5)
inactive: [1] -0.081 | [2] 0.005 | [3] -0.026 | [4] -0.094 | [5] -0.084 | [6] -0.267 | [7] -0.075 | [8] -0.082 | [9] 0.044 | [10] 0 | [11] 0.119 | [13] 0.056 | [14] -0.1 | [15] -0.004
active: [12] 0.493

SMN1 (UniProt Q16637)
Chain of UniProt Q16637 (Q16637 whole entry, looked up): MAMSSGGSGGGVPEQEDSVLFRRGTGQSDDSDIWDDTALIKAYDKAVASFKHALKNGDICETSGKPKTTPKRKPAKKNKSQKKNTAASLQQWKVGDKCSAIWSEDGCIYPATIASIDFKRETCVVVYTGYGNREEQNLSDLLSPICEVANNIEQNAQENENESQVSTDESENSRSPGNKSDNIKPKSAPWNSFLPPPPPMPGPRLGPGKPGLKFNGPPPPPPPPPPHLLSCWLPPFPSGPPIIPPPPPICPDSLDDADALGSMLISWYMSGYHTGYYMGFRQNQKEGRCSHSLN
inactive: [1] 0.012 | [2] 0.019 | [3] -0.005 | [4] -0.023 | [5] 0.05 | [6] -0.146 | [7] 0 | [8] -0.001 | [9] 0.047 | [10] 0 | [11] -0.014 | [13] 0.035 | [14] 0.052 | [15] -0.024
active: [12] -0.278

SYNRG (UniProt Q9UMZ2)
Chain of UniProt Q9UMZ2 (Q9UMZ2 whole entry, looked up): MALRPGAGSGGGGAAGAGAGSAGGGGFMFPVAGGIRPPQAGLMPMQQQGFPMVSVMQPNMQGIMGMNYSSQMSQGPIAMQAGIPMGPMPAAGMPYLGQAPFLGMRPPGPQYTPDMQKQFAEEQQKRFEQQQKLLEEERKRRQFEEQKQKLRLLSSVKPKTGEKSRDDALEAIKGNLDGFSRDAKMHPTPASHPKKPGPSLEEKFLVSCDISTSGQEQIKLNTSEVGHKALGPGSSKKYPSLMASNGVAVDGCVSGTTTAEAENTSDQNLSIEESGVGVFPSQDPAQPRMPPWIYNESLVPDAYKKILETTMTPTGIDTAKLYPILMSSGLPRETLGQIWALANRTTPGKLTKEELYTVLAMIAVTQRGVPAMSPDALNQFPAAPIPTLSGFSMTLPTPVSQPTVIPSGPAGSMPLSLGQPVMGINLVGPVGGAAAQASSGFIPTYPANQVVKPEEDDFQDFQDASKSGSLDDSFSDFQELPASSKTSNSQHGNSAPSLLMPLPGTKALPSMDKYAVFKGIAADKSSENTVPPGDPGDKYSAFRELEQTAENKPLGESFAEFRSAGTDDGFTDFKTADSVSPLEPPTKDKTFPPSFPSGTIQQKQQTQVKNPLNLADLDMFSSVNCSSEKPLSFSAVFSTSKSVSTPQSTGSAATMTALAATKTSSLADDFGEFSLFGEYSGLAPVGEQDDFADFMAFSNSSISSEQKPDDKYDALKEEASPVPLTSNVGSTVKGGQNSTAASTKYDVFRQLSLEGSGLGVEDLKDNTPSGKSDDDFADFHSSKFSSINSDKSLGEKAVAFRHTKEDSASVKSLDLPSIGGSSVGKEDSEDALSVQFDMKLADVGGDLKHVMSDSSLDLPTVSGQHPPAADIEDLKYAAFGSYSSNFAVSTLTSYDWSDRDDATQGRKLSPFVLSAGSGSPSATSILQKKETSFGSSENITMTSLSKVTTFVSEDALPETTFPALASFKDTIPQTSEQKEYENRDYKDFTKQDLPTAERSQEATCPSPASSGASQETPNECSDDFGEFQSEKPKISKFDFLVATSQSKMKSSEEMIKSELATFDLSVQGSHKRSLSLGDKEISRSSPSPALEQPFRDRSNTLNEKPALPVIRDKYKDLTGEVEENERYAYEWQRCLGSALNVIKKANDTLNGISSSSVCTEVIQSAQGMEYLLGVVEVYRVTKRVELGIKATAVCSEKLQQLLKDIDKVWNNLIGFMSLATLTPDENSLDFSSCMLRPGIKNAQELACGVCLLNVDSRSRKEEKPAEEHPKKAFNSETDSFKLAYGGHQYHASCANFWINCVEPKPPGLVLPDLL
inactive: [1] -0.007 | [2] 0.012 | [3] 0.009 | [4] 0.036 | [5] 0.001 | [6] 0.021 | [7] -0.025 | [8] 0.018 | [9] 0.026 | [10] -0.079 | [11] 0.02 | [12] -0.002 | [13] -0.01 | [14] -0.002 | [15] -0.014

STK25 (UniProt O00506)
inactive: [1] 0.037 | [2] 0.265 | [3] 0.235 | [4] 0.026 | [5] 0.059 | [6] 0.013 | [7] -0.027 | [8] 0.165 | [9] 0.032 | [10] -0.009 | [11] -0.024 | [12] -0.06 | [13] 0.051 | [14] -0.03 | [15] -0.043

SPATA5L1 (UniProt Q9BVQ7)
Chain of UniProt Q9BVQ7 (Q9BVQ7 whole entry, looked up): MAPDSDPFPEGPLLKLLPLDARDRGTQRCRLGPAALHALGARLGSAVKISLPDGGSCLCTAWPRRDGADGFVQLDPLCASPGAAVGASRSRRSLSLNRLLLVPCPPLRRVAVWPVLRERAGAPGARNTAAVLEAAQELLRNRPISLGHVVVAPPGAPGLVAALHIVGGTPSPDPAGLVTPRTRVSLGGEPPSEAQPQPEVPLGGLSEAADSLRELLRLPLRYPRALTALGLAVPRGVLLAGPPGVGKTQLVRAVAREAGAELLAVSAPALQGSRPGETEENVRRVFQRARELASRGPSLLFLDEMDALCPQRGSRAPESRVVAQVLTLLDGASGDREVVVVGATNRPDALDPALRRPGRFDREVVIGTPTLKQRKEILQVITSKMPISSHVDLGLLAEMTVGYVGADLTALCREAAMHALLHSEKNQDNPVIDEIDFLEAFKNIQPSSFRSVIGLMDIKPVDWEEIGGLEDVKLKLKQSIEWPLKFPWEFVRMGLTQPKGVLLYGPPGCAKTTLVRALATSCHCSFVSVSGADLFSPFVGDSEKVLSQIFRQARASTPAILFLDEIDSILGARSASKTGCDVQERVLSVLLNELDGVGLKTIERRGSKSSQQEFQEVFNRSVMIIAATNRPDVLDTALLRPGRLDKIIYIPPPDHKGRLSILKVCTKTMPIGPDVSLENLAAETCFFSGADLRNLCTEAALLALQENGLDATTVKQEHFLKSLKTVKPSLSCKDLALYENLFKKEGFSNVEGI
active: [12] -0.408
inactive: [1] -0.012 | [2] -0.003 | [3] -0.115 | [4] 0.016 | [5] 0.093 | [6] -0.059 | [7] 0.028 | [8] 0.047 | [9] 0.039 | [10] -0.092 | [11] 0.029 | [13] 0.138 | [14] 0.035 | [15] -0.021

SKA3 (UniProt Q8IX90)
Chain of UniProt Q8IX90 (Q8IX90 whole entry, looked up): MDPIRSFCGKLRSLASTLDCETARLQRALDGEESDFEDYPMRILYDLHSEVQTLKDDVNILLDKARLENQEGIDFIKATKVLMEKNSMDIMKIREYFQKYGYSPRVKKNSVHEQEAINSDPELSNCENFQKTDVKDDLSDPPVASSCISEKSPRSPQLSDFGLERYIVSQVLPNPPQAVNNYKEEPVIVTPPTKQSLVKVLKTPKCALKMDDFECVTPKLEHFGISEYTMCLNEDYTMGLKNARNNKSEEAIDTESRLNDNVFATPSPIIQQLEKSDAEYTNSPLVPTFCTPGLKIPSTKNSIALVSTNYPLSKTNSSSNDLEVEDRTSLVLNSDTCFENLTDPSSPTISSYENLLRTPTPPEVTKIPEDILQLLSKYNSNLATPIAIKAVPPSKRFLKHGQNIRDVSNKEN
inactive: [1] -0.046 | [2] -0.018 | [3] -0.028 | [4] 0.023 | [5] 0.002 | [6] -0.093 | [7] -0.02 | [8] 0.044 | [9] 0.034 | [10] -0.004 | [11] -0.007 | [13] 0 | [14] -0.022 | [15] 0.006
active: [12] -0.247

SRRT (UniProt Q9BXP5)
Chain of UniProt Q9BXP5 (Q9BXP5 whole entry, looked up): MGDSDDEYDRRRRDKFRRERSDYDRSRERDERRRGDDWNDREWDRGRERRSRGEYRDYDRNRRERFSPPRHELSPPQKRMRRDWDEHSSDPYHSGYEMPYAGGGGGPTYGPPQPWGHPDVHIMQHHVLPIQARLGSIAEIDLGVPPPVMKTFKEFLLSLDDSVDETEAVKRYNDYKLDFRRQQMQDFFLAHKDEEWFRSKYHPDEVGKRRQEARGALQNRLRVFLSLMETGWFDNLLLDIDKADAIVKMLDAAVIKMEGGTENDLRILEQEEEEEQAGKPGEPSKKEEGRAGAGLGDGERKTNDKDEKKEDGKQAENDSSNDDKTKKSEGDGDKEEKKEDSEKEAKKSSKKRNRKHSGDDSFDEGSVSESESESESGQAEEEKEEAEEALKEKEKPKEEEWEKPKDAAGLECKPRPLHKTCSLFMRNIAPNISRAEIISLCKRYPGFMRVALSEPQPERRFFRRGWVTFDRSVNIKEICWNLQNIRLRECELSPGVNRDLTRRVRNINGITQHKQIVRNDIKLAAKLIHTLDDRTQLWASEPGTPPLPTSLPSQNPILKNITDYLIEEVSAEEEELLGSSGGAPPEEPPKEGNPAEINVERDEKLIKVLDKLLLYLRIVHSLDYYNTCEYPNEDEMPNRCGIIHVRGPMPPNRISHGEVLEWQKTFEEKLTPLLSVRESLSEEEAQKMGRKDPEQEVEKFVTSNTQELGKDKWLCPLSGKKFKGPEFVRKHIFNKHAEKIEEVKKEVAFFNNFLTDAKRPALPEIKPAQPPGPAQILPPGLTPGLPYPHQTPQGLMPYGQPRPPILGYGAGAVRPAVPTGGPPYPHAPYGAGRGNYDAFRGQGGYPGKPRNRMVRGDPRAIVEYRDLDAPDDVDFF
active: [12] -0.373
inactive: [1] -0.013 | [2] -0.028 | [3] -0.087 | [4] -0.005 | [5] 0.026 | [6] -0.058 | [7] 0.013 | [8] 0.058 | [9] 0.016 | [10] -0.023 | [11] -0.036 | [13] 0.044 | [14] -0.008 | [15] 0.032

SOAT1 (UniProt P35610)
active: [1] 0.313
inactive: [2] -0.019 | [3] 0.071 | [4] -0.065 | [5] -0.022 | [6] -0.12 | [7] 0.072 | [8] -0.042 | [9] 0.045 | [10] -0.013 | [11] 0.014 | [12] 0.005 | [13] 0 | [14] -0.037 | [15] 0.015

STK38 (UniProt Q15208)
inactive: [1] -0.009 | [3] -0.003 | [4] 0.078 | [5] 0.064 | [6] -0.14 | [7] -0.029 | [9] 0.054 | [10] 0.036 | [11] 0.021 | [13] 0.16 | [14] -0.029 | [15] 0
active: [2] 0.858 | [8] 0.563 | [12] -0.424

SH3BP5L (UniProt Q7L8J4)
inactive: [1] -0.056 | [2] 0.037 | [3] -0.023 | [4] 0.04 | [5] -0.025 | [6] 0.007 | [7] -0.01 | [8] 0.007 | [9] 0.013 | [10] -0.033 | [11] -0.003 | [12] -0.025 | [13] -0.068 | [14] 0.051 | [15] 0.009

SVIP (UniProt Q8NHG7)
Chain of UniProt Q8NHG7 (Q8NHG7 whole entry, looked up): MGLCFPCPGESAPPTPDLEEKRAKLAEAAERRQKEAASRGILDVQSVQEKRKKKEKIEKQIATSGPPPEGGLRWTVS
inactive: [1] -0.006 | [2] 0 | [3] -0.066 | [4] 0.089 | [5] -0.013 | [6] 0.034 | [7] 0.004 | [8] -0.095 | [9] -0.012 | [10] -0.004 | [11] 0.023 | [12] 0.171 | [13] -0.041 | [14] -0.013 | [15] -0.012

SMG5 (UniProt Q9UPR3)
active: [12] -0.381
inactive: [1] -0.058 | [2] 0.034 | [3] 0.003 | [4] -0.054 | [5] 0.03 | [6] 0.013 | [7] -0.115 | [8] 0.097 | [9] 0.048 | [10] -0.027 | [11] 0.04 | [13] -0.024 | [14] 0.024 | [15] -0.023

SMTN isoform 6 (UniProt P53814)
inactive: [1] -0.011 | [2] 0.134 | [3] -0.055 | [4] -0.022 | [5] 0.031 | [6] -0.065 | [7] -0.019 | [8] 0.021 | [9] -0.005 | [10] 0.089 | [11] -0.021 | [12] -0.088 | [13] -0.007 | [14] -0.034 | [15] 0.013
